Consider 92 molecules from PubChem BioAssay AID463173 (ICCB-Longwood Screening Facility, Harvard Medical School, 2010).

Molecules are shown by their SMILES. In all, about 52,000 compounds went through this assay and about 4,300 (8.3%) were called active. Many of the other results were omitted from the sample, so actives are more common in it than they were. A number with no mark means an inactive call. Rule as the data show it: active = survival mostly below about 52% (no sharp cut-off); inactive = mostly above about 56%.

The test system of this assay is DeltatarO mutant. The experiment in a line: growth inhibition of S. aureus wild type versus tarO mutant, primary screen, teichoic acid synthesis inhibitors, RN4220, OD600 (AID 463173). The settings on record: OD600, 18 h, active compounds read low, screened at 18.75 µg/mL (by protocol).
On to `Cc1ccc(Cn2c(=O)n(Cc3ccccc3Cl)c(=O)c3ccccc32)cc1`, for which the survival is 48% (active).

On to `COc1ccc(NC(=O)Cn2c(=O)n(-c3ccc(C)c(C)c3)c(=O)c3c(C)c(C)sc32)cc1`, for which the survival was 139%.

On to `CCCn1c2ccccc2c2cnn(CC(=O)NCc3cc(OC)ccc3OC)c(=O)c21`, for which the survival is 122%.

`CCOc1ccc(-c2cccc(NS(=O)(=O)c3ccccc3C(F)(F)F)c2)nn1`: the survival is 91%.

Regarding `Cc1ccc(NS(=O)(=O)c2ccc3[nH]c4c(c3c2)CCCCCC4)cc1C`, the survival is -1% (active).

For the molecule `Cc1ccc(CCNC(=O)c2cc(C)nc3c2c(C)nn3-c2ccc(C)cc2)cc1`, the survival was 25% (active).

In the case of `COc1ccc(-c2nn3c(-c4ccc(OC)cc4)nnc3c3ccccc23)cc1`, the survival was 102%.

Take `Cc1cc(C)n(-c2nc3ccccc3nc2Nc2cc(C(=O)O)ccc2C)n1`: the survival is 42% (active).

Regarding `COc1cc(NC(=O)NCCn2nnc3cc(S(=O)(=O)N(C)C)ccc32)cc(OC)c1OC`, the survival was 84%.

For the molecule `CC1=C(C(=O)OC2CCCCCC2)C(c2ccc(Cl)cc2Cl)CC(=O)N1` (configuration not stated), the survival is 81%.

Regarding `CCS(=O)(=O)c1ncc(N(Cc2ccccc2)Cc2ccco2)c(C(=O)Nc2ccc(C)c(C)c2)n1`, the survival was 52%.

With `O=C(Nc1ccc(Br)cc1)c1ccc2c3c(onc13)-c1ccccc1C2=O`, the survival was 72%.

For `COc1ccc(-c2noc(CNC(=O)c3ccco3)n2)cc1`, the survival is 87%.

For the molecule `CCc1nc2ccc(C(=O)NCCc3ccc(OC)cc3OC)cc2nc1CC`, the survival was 68%.

Turning to `Cn1c(=O)c2sccc2n2c(CCCC(=O)Nc3ccc(Oc4ccccc4)cc3)nnc12`, the survival was 53%.

Take `CCc1ccc(C(=O)c2cn(Cc3ccccc3)c3cc(OC)c(OC)cc3c2=O)cc1`: the survival is 58%.

With `CC(C)CN1CCc2nc(N3CCN(c4ncccn4)CC3)ncc2C1`, the survival was 72%.

As for `CC(C)c1c(O)nc(SCCN2CCOCC2)[nH]c1=O`, the survival is 92%.

With `COc1ccc(-c2cc(C(=O)OCC(=O)c3cccc(OC)c3)c3cccc(Cl)c3n2)cc1`, the survival is 74%.

With `Cc1ccc(NC(=O)CCCc2nc(-c3ccco3)no2)cc1Cl`, the survival is 80%.

Turning to `COc1ccccc1NC(=O)N1CCNCC1`, the survival was 73%.

Regarding `O=C(NCc1ccc(F)cc1)c1ccc2c(O)c(S(=O)(=O)c3ccccc3)c(=O)[nH]c2c1`, the survival was 66%.

On to `COc1cc(OC)cc(-c2nc(-c3ccc4c(c3)[nH]c(=O)n4C)no2)c1`, for which the survival is 94%.

`Cc1nn(C(C)(C)C)c(OC(=O)c2c(F)cccc2F)c1Sc1ccccc1`: the survival was 127%.

As to `CCc1cc(=O)oc2cc(C)c3c(-c4ccc(F)cc4)coc3c12`, the survival was 33% (active).

Regarding `CCOC(=O)c1ccc(NC(=O)C2=C(C)C(=O)OC23CCCCCC3)cc1`, the survival was 81%.

Regarding `CCN(CC)C(=O)N1c2ccccc2Sc2ccccc21`, the survival was 99%.

On to `COc1cccc(CNC(=O)c2ccc3c(=O)n4nc(Nc5ccccc5)sc4nc3c2)c1`, for which the survival is 88%.

In the case of `Cc1cc(OC(C)C(=O)N2CCC(c3nc4ccccc4o3)CC2)ccc1Cl` (configuration not stated), the survival was 57%.

With `CCOc1ccc(C(c2c(O)cc(C)n(CCOC)c2=O)N2CCC(C)CC2)cc1` (configuration not stated), the survival is 73%.

Consider `CCOc1ccc(CNC(=O)C2CCCN(S(=O)(=O)c3ccc4c(c3)CCCC(=O)N4)C2)cc1` (configuration not stated), for which the survival was 75%.

On to `CCc1ccc(Cn2c(CNS(=O)(=O)c3ccc4c(c3)CCCC4)nc3cccnc32)cc1`, for which the survival was 102%.

As for `Cn1c(=O)c2c(nc(SCC(=O)Nc3ccc(F)c(F)c3)n2Cc2ccccc2F)n(C)c1=O`, the survival was 111%.

Take `COc1ccc(-c2nc(SCC(=O)N3CCN(c4ccc(F)cc4)CC3)n[nH]2)cc1`: the survival is 88%.

Turning to `CCOC(=O)Cn1c(=O)oc2cc(S(=O)(=O)NC(C)c3ccccc3)ccc21` (configuration not stated), the survival is 66%.

As to `CCOC(=O)c1ccccc1NC(=O)CSc1nc2ccncc2[nH]1`, the survival is 85%.

As to `CCCC(=O)Nc1nnc(S(=O)(=O)N2CCCCCC2)s1`, the survival is 91%.

For `CCC1CN(C(=O)NCc2ccccc2)c2cc(Cl)ccc2O1` (configuration not stated), the survival was 46% (active).

On to `COc1ccc(-c2ccc3c(N)c(C(=O)c4ccc(OC)c(OC)c4)sc3n2)cc1`, for which the survival was 52%.

With `Cc1ccc(C)n1-c1nnc(N2CCC(C(=O)Nc3ccccc3Br)CC2)s1`, the survival was 91%.

As to `CCCn1c(CCC(=O)Nc2cc(OC)cc(OC)c2)nc2cccnc21`, the survival is 78%.

Regarding `COc1ccccc1-c1nc(SCC(=O)c2ccccc2)n[nH]1`, the survival is 53% (active).

As to `Cc1cccc(N(CC(=O)N(C)Cc2ccccc2)S(=O)(=O)c2ccccc2)c1C`, the survival is 47%.

As to `Cc1ccc(Cn2nc(C)c(NC(=O)c3cc(-c4ccc(F)cc4)on3)c2C)cc1`, the survival is 61%.

Turning to `O=C(NC1CCCCC1)/C(=N\O)c1ccccn1`, the survival was 97%.

In the case of `CCc1cccc(C)c1NC(=O)Cn1nc(C)n2cccc2c1=O`, the survival was 92%.

With `CC(C)Oc1ccc(CNC(=O)Nc2ccc3c(c2)N(C)C(=O)c2ccccc2S3)cc1`, the survival was 94%.

For `COc1ccc(NC(=O)c2c(C)oc3ccc(O)c(CN4CCCC(C)C4)c23)cc1Cl` (configuration not stated), the survival is 52% (active).

`Cc1ccc2nc(-c3ccc(O)cc3)c(Nc3ccc(Cl)cc3)n2c1`: the survival is 59%.

On to `O=C(O)c1ccc(-n2c(/C=C\c3ccc(O)cc3)nc3ccccc3c2=O)cc1`, for which the survival is 58% (active).

Take `COc1ccc(NC(=O)C(NC(=O)/C=C\c2ccc3c(c2)OCO3)c2ccc(OC)cc2)cc1` (configuration not stated): the survival was 61%.

As for `COC(=O)C1=C(C)NC2=C(C(=O)c3ccccc32)C1c1ccc(O)c(OC)c1` (configuration not stated), the survival is 85%.

Consider `CCC(Sc1nc2ncccc2[nH]1)C(=O)Nc1ccccc1F` (configuration not stated), for which the survival was 112%.

As for `Cc1cccc(NC(=O)CSc2nc(=O)n(Cc3ccccn3)c3c2CCC3)c1C`, the survival was 85%.

For `CN1C(=O)/C(=C/c2cccs2)SC1=S`, the survival is 113%.

Turning to `COc1ccc(S(=O)(=O)Nc2ccc3oc4c(c3c2)C(=O)CC(C)(C)C4)cc1`, the survival is 159%.

With `COc1ccc(NC(=O)c2cc(C3CC3)nc3c2c(C)nn3-c2ccccc2)cc1`, the survival was 53%.

As to `Cc1ccc(NC(=O)c2cnc(N3CCCC3)nc2C)cc1F`, the survival was 89%.

For `Cc1cc(Br)ccc1NC(=O)CN1C(=O)c2cccnc2Sc2ccccc21`, the survival was 90%.

For the molecule `CCN1CC=C2C(C#N)=C(N)C(C#N)(C#N)C(c3ccc(OC)c4ccccc34)C2C1` (configuration not stated), the survival is 108%.

In the case of `COc1ccccc1NC(=O)c1ccc(-c2nc(COc3ccc(C)cc3)c(C)o2)cc1`, the survival is 83%.

Turning to `Cc1ccc(NC(=O)Cn2cc3c(n2)CCCCC3)cc1`, the survival is 77%.

In the case of `Fc1ccccc1Nc1ncnc2c1nc1n2CCCCC1`, the survival was 68%.

`O=C(/C=C\c1ccc2c(c1)OCO2)NC1CC(=O)N(c2ccccc2)C1` (configuration not stated): the survival was 134%.

For `CCOC(=O)C1CCCN(C(=O)Cn2ncc3c([nH]c4ccccc43)c2=O)C1` (configuration not stated), the survival is 83%.

For the molecule `C=CCNC(=S)N1CCC(C(=O)c2ccc(C)cc2)CC1`, the survival is 103%.

Consider `CC1C(=O)OC(c2ccccc2)C(C)(C)C1=O` (configuration not stated), for which the survival was 94%.

As for `CCc1ccc(C(=O)Nc2cccc(-c3nc4cc(C(C)C)ccc4o3)c2)cc1`, the survival is 41% (active).

On to `Cc1ccc(NC(=O)Cc2coc3ccc(C(C)C)cc23)cc1Cl`, for which the survival was 37% (active).

For `CC(C(=O)Nc1cccc(C#N)c1)n1nc(-c2ccccc2)c2c(c1=O)CCCC2` (configuration not stated), the survival is 20% (active).

On to `COc1ccc(NC(=O)CSc2ccc3nc(-c4ccccc4)cn3n2)cc1OC`, for which the survival is 113%.

On to `O=C(NCc1ccccc1Cl)c1cnc2sc(N3CCOCC3)nn2c1=O`, for which the survival was 71%.

As for `CCc1ccc(CNC(=O)c2cc3ccccn3n2)cc1`, the survival is 97%.

`C=CCN1C(=O)C2C(C(=O)NC3CCCCC3C)C3(C)C=CC2(O3)C1C(=O)NC(C)(C)C` (configuration not stated): the survival is 65%.

`Cc1ccccc1Cn1nnc2c(=O)[nH]c(C3CCCN(C(=O)c4ccc(C(C)(C)C)cc4)C3)nc21` (configuration not stated): the survival is 7% (active).

As for `COc1ccc(-c2noc(-c3ccc(NCc4cccnc4)c([N+](=O)[O-])c3)n2)cc1`, the survival is 56%.

For `CCOC(=O)c1scc(-c2ccc(C)cc2)c1S(=O)(=O)Nc1cc(Cl)ccc1OC`, the survival is -5% (active).

On to `O=C(O)c1c2c(nc3ccc(S(=O)(=O)N4CCC(C(=O)NCc5ccc(Cl)cc5)CC4)cc13)CCCC2`, for which the survival was 90%.

In the case of `Cc1ccc(NC(=O)CSc2nc3c(oc4ccccc43)c(=O)n2-c2ccc(F)cc2)c(C)c1`, the survival is 67%.

On to `Cc1ccc(Cn2c(=O)n(-c3ccc(C)cc3)c(=O)c3c2c2cc(C)ccc2n3C)cc1`, for which the survival was 52% (active).

As for `CCOC(=O)N1CCC(NC(=O)c2cnn(-c3ccccc3)c2C2CCN(C(=O)OC(C)(C)C)CC2)CC1`, the survival is 117%.

For the molecule `CC(C)CC(C(=O)NCC1CCN(Cc2ccc(F)cc2)CC1)N1Cc2ccccc2C1=O` (configuration not stated), the survival is 94%.

Regarding `Cc1ccccc1OCC(=O)Nc1ccc2nc(SCc3ccccc3)sc2c1`, the survival was 88%.

For the molecule `Cc1ccc(C(=O)Nc2nnc(S(=O)(=O)N3c4ccccc4CC3C)s2)cc1` (configuration not stated), the survival is 30% (active).

As to `Cc1ccc(C)c(NC(=O)c2nc(S(C)(=O)=O)ncc2N(Cc2ccc(C(C)(C)C)cc2)Cc2ccco2)c1`, the survival was 55% (active).

As for `O=c1[nH]c(SCc2cccc(Cl)c2)nc2c1CCC2`, the survival is 85%.

Take `O=C(Nc1nnc(S(=O)(=O)N2CCCCC2)s1)c1ccc(Cl)cc1`: the survival was 37% (active).

Regarding `CCC(Oc1ccc(F)cc1)C(=O)Nc1cc(-c2ccc(C)cc2)no1` (configuration not stated), the survival is 54%.

Take `CCOc1ccc(CNC(=O)CSc2nnc(C)c3c(C)n(-c4ccccc4)nc23)cc1`: the survival was 82%.

For the molecule `CCCCCSc1ncnc2c1sc1nc(N3CCOCC3)c3c(c12)CCCC3`, the survival was 69%.

As for `O=C(Nc1sc2c(c1C(=O)N1CCCCC1)CCCC2)c1ccccc1Cl`, the survival was 69%.

In the case of `Cc1ccccc1NS(=O)(=O)c1nnc(NC(=O)c2ccc(Cl)cc2)s1`, the survival is 41% (active).
